Source: PubChem BioAssay (several laboratories)
Ba/F3 V617F tox – reduce viability of Ba/F3 cells dependent on JAK2V617F; hit rate 1.1% among 220,000; inhibition, % at 5.6 µM; Ba/F3 EpoR-JAK2V617F viability, ATP luminescence;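 active = inhibition above the campaign mean plus 3 SD over all tested compounds, cut at about 24% in these data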;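 also: cytokine-independent growth of Ba/F3 cells driven by EpoR plus mutant JAK2; 0% = DMSO-treated cells and 100% = JAK inhibitor I control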
BaF3 parental – parental Ba/F3 viability inhibition as JAK2V617F counter-screen | inhibition, % at 5.6 µM | hit rate 1.1% among 220,000 | CellTiter-Glo ATP luminescence;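 active = inhibition above a per-campaign cutoff, the mean inhibition of all tested compounds plus 3 SD, cut at about 27% in these data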;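 also: 0% = DMSO wells and 100% = JAK Inhibitor I control wells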
KLF5 inh – inhibitors of KLF5 expression; DLD-1 KLF5 promoter-luciferase reporter, luminescence; inhibition, % at 5 µM; hit rate 0.23% among 290,000;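 active = inhibition above a per-plate limit of that plate's mean compound inhibition plus 3 SD, cut at about 60% in these data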;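 also: 0% = DMSO wells and 100% = LY294002 at 200 µM; higher means less KLF5 promoter-driven luciferase light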
IEC-6 cytotox – kills IEC-6 intestinal cells in KLF5 counter-screen | IEC-6 cytotoxicity, luminescence viability | inhibition, % at 5 µM | hit rate 0.78% among 290,000; in the data active = inhibition above about 22%;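 also: 0% = plate median of test compound wells and 100% = cytotoxic reference compound wells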
aSyn 5UTR inh – 5' untranslated region of α-synuclein, MLPCN primary screen | alpha-synuclein 5'UTR reporter, inhibitor activity | inhibition, % (tested at 7.5 µM) | hit rate 0.82% among 300,000 | AID 1813; in the data active = inhibition above about 60%;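 also: H4 neuroglioblastoma cells stably carrying SNCA 5'UTR luciferase fusion; 0% = DMSO wells and 100% = positive control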
APP 5UTR inh – APP translation inhibition; SH-SY5Y APP 5'UTR-luciferase reporter, luminescence; inhibition, % at 2 µM; hit rate 0.82% among 190,000;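 active = inhibition above a set limit, derived from the sample mean plus 3 SD, cut at about 45% in these data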
An asterisk follows results filed as active; x = not tested or not shown. Sampled rows, rich in hits. Any-hit rate of the full collection: about 2.2%.

SMILES	Ba/F3 V617F tox	BaF3 parental	KLF5 inh	IEC-6 cytotox	aSyn 5UTR inh	APP 5UTR inh
COC(=O)c1ccc(NC(=O)CSc2nnc(COc3ccc4c(c3)CCCC4)o2)cc1	-3.1	96.4*	7.4	-6.0	6.7	-3.3
COc1ccc(C2=NN(C(=O)CSc3nnc(C)n3C)C(c3ccco3)C2)cc1 (stereo unspecified)	-0.5	6.2	-2.9	-3.3	-14.3	-20.8
COc1ccc(COc2cc(-c3cccc(OC)c3)nc3ccc(NC(=O)c4ccc(OC)cc4)cc23)cc1	77.9*	52.8*	1.2	19.4	17.9	56.3*
CC1=CC(C)C(COC(=O)CN2CCCCC2)C(C)C1 (stereo unspecified)	-0.5	-1.6	-30.6	-6.9	30.9	x
CCOC(=O)CC1(NC(=O)C2CCC(=O)N(CCc3ccccc3)C2)CCCCC1 (stereo unspecified)	x	x	-23.0	-13.5	-20.1	x
COc1ccc(NC(=O)N2CCCC2C(=O)NCc2cccs2)cc1 (stereo unspecified)	x	x	5.9	2.9	-5.5	x
COc1ccc(OC)c(-n2nnnc2SCC(=O)N2CCN(C(=O)c3ccco3)CC2)c1	0.8	41.2*	-24.7	0.2	10.4	3.4
O=C(NC1CCSC1)c1cccc(Cl)c1 (stereo unspecified)	-2.3	4.8	-12.3	5.5	-8.4	x
CC1=CC(C)C(C[N+]2(C)CCCCC2)C(C)C1 (stereo unspecified)	38.9*	60.6*	-8.1	-4.7	26.7	18.0
Cn1c(=O)n(C)c2cc(S(=O)(=O)N3CCOCC3)ccc21	2.1	2.7	-1.3	1.5	21.5	-10.8
C=CC[n+]1c(/C=C2\C=Cc3cc(C)ccc3N2CC)ccc2ccccc21	100.3*	80.4*	6.9	40.8*	67.2*	20.3
Cc1cc(C)n(Cc2cccc(C(=O)N/N=C/c3cccnc3)c2)n1	x	x	-14.1	5.5	-1.1	x
O=C(Nc1ccc(CN2CCOCC2)cc1)c1cc2ccccn2n1	2.9	1.4	-54.6	6.9	71.7*	-86.1
COc1ccccc1N1CCN(CCCn2c(=S)[nH]c3ccccc3c2=O)CC1	x	x	-23.9	7.7	-1.7	x
O=C(NC1CCCC1)C(c1cccnc1)N(Cc1ccccc1)C(=O)c1csnn1 (stereo unspecified)	x	x	1.8	-7.0	-12.5	x
O=C(/C=C/c1ccccc1Cl)c1ccc[nH]1	2.2	0.2	-31.6	-2.6	-342.9	-53.3
O=C(Cn1c2ccccc2c(=O)c2ccccc21)N/N=C/c1ccc(N2CCCC2)c([N+](=O)[O-])c1	4.8	9.2	-7.8	0.6	111.0*	11.5
CN1C/C(=C/c2cccnc2)C(=O)/C(=C/c2cccnc2)C1	0.6	2.2	1.1	-0.8	x	88.7*
COc1cccc(N/C(N)=N/c2nc(C)cc(=O)[nH]2)c1	x	x	-31.1	-8.7	0.6	x
CC(=O)Nc1ccc(S(=O)(=O)n2cnc3cc(C)c(C)cc32)cc1	4.8	29.1*	-15.8	1.4	-1.3	6.0
C=CCCC(=O)N1CCC(n2nccc2NC(=O)c2ccccc2C)CC1	x	x	-13.1	-1.0	21.2	x
CCCc1n[nH]c2c1/C(=N/O)CC(c1ccccc1)C2 (stereo unspecified)	-2.2	7.7	8.3	7.9	69.4*	-28.1
CCC(=O)NC(c1cccs1)c1cc([N+](=O)[O-])c2cccnc2c1O (stereo unspecified)	-2.5	7.4	-0.5	2.7	3.7	x
N#CC(c1ccc(Cl)cc1)c1ccc2c(C(F)(F)F)cc(C(F)(F)F)nc2n1 (stereo unspecified)	3.0	3.6	-9.5	10.8	111.6*	-4.5
CCC(C)NC(=O)CSc1nc2c(sc(=S)n2Cc2ccco2)c(=O)n1-c1ccccc1 (stereo unspecified)	4.5	4.7	-8.9	3.5	7.7	67.8*
SMILES	Ba/F3 V617F tox	BaF3 parental	KLF5 inh	IEC-6 cytotox	aSyn 5UTR inh	APP 5UTR inh
Cc1ccc(S(=O)(=O)Nc2cccc3ncccc23)s1	2.6	4.1	24.2	93.5*	27.3	56.1*
O=C(COc1ccc(F)cc1)N(Cc1ccco1)C1CCS(=O)(=O)C1 (stereo unspecified)	x	x	-20.9	-5.4	-11.8	x
C(=N\Nc1ccc2nncn2n1)/c1ccccn1	5.7	1.6	-17.0	14.8	66.6*	x
COc1ccc(C(=O)NCC(=O)N2CCCC(C(F)(F)F)C2)cc1OC (stereo unspecified)	x	x	x	x	-14.8	x
CCn1c(SCc2ccccc2Cl)nc2nc3c(cc2c1=O)CCCC3	2.1	4.6	-34.5	-4.0	0.3	70.3*
COc1ccc(OCc2cccc(C(=O)NN)c2)cc1	1.2	5.0	-57.8	7.0	67.4*	-79.7
CCOc1cc(/C=N/Nc2cccc(C(=O)O)c2)ccc1OC(=O)c1ccccc1	-3.1	2.5	-52.9	4.7	97.5*	-39.2
CC(C)c1cc(C(=O)Nc2cc(Cl)ccc2O)no1	16.2	37.2*	-94.2	1.0	-290.0	-138.6
O=C(CCc1c[nH]c2ccccc12)N[C@@H](Cc1c[nH]c2ccc(O)cc12)C(=O)O	x	x	-13.0	-6.3	-1.8	x
COCc1cc(CN(C)C(=O)C2CCC(=O)N(Cc3cccc(OC)c3)C2)[nH]n1 (stereo unspecified)	x	x	-29.2	-3.6	2.9	x
O=C1CCC/C1=C\Nc1ccc(Cl)c([N+](=O)[O-])c1	1.0	58.4*	-1.8	0.3	-14.8	x
O=C(CNC(=O)c1cccc(F)c1)N/N=C/c1cc(Br)ccc1OC(=O)/C=C/c1ccco1	-0.6	6.1	-3.4	8.7	57.5	52.5*
CC[N+](CC)(CC#Cc1ccccc1)CC#Cc1ccccc1	89.3*	66.8*	-18.5	3.3	-11.8	x
COc1ccc(C(=O)Nc2cc(C)on2)c(OC)c1	x	x	-187.3	0.0	-141.2	x
O=C(NCCCO)c1cc2ccccc2[nH]1	5.6	5.1	-2.3	-2.1	-8.9	-11.2
COc1ccccc1-n1nnnc1SCC(=O)Nc1cc(C)on1	-1.2	2.1	10.6	6.4	13.2	-3.5
Cc1ccc(Cn2c(O)c(N=NC(=S)Nc3ccccc3F)c3cc(S(=O)(=O)N4CCOCC4)ccc32)cc1	2.4	5.2	23.8	7.9	66.2*	49.9*
Cc1cc(-c2nnc3n2N=C(c2ccc(-c4ccccc4)cc2)CS3)n[nH]1	0.9	5.1	-14.7	-2.8	-17.5	-26.5
OCCN1CCN(CC(O)COc2ccc(C34CC5CC(CC(C5)C3)C4)cc2)CC1 (stereo unspecified)	8.7	9.1	16.7	15.2	84.9*	3.9
Cc1ccc(-c2nc3cc(N)ccc3o2)cc1Br	x	x	-158.2	-0.1	-53.9	x
COc1ccc(C2=NN(C(=O)COc3ncnc4ccccc34)C(c3ccco3)C2)cc1 (stereo unspecified)	-2.1	1.3	-1.9	-2.7	64.0*	20.6
CCN1CCN(C(=O)CCc2ccc(S(=O)(=O)NCCc3ccccc3)cc2)CC1	-1.9	0.5	-27.2	-1.0	26.2	55.6*
CCc1ccc(-c2nc(-c3ccncc3)no2)cc1	2.0	5.0	-119.2	-3.9	x	-167.8
CCOc1ccc(CN=C(N)N=C(N)N)cc1Cl	21.1	27.3*	5.4	-1.2	9.3	-22.5
COc1cccc(C(C(=O)NC2CCCC2)N(C(=O)c2ccco2)c2ccc(-n3cnnn3)c(C)c2)c1OC (stereo unspecified)	1.3	8.1	-1.2	1.0	-1.0	18.8
O=S1(=O)C=C(Sc2nc3ccccc3s2)c2ccccc21	101.5*	104.8*	18.6	72.5*	-13.7	96.4*
CCOC(=O)c1cc(CC)sc1NC(=O)CN1C(=O)C(=O)N(CC(C)C)C1=O	x	x	x	x	-9.3	x
Cc1cc(NC(=O)COC(=O)C2CCC(=O)N2)c([N+](=O)[O-])cc1C (stereo unspecified)	-4.5	2.9	-43.2	-0.5	8.9	-5.8
CCN(CC)c1ccc2c(-c3ccc(S(=O)(=O)O)cc3S(=O)(=O)[O-])c3ccc(=[N+](CC)CC)cc-3oc2c1	x	x	-13.6	9.0	80.2*	x
